From the supplement of paper PMC10849652
The full data set covers some 7,900 targets. This sample favours those with a hit. About 0.6% of all pairs of compound and target were hits.

What follows are targets tested with c1cn2cc(-c3ccc4cn[nH]c4c3)nc(Nc3ccc(N4CCOCC4)cc3)c2n1 [entospletinib] (assay: log2 fold change, soluble protein after heating vs DMSO (PISA); higher = thermal stabilisation; K562 cells, 10 uM, 30 min; active = over 0.2 and 3.5 SD of the protein, either way, in both replicates (recomputed)).
Method in brief: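 For each measurement, 10 μM compound was applied for 30 min to K562 cells at 2×10^6 cells/mL. Aliquots were heated for 3 min across 48°C-58°C, pooled, and extracted in PBS with 0.5% NP-40 at 4°C; the supernatant after 21,000xg for 90 min was soluble protein. This was quantified by TMTpro 16plex LC-MS/MS with channel sums equalised, and thermal stability was reported relative to control samples from duplicates, on a log2 fold-change scale.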

Chain of UniProt Q13362 (Q13362 whole entry, looked up): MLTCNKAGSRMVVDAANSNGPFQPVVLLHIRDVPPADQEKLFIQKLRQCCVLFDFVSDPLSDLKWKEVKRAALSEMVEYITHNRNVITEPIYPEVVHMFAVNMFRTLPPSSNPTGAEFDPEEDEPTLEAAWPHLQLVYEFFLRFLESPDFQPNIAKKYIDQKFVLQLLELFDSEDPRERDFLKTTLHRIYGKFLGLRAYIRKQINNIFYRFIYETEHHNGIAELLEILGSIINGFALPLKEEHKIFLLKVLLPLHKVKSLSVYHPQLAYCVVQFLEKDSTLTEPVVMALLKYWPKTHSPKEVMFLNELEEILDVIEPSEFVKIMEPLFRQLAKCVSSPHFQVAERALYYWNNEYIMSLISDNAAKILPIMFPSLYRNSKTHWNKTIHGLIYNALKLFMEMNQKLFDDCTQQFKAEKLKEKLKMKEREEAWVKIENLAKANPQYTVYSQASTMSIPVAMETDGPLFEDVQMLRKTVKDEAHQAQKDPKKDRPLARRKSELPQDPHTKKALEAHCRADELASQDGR
Chain of UniProt P07205 (P07205 whole entry, looked up): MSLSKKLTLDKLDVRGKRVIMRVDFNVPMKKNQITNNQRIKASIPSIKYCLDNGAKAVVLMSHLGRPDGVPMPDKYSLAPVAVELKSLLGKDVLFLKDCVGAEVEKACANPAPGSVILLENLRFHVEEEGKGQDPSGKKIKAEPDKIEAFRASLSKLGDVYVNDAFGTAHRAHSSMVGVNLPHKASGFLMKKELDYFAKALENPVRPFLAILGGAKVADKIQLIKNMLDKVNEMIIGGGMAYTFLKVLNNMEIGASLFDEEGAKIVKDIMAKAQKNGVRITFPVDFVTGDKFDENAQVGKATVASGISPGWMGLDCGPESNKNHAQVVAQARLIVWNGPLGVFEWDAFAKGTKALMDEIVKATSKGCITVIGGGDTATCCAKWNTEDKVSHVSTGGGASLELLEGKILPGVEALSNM
Chain of UniProt Q99460 (Q99460 whole entry, looked up): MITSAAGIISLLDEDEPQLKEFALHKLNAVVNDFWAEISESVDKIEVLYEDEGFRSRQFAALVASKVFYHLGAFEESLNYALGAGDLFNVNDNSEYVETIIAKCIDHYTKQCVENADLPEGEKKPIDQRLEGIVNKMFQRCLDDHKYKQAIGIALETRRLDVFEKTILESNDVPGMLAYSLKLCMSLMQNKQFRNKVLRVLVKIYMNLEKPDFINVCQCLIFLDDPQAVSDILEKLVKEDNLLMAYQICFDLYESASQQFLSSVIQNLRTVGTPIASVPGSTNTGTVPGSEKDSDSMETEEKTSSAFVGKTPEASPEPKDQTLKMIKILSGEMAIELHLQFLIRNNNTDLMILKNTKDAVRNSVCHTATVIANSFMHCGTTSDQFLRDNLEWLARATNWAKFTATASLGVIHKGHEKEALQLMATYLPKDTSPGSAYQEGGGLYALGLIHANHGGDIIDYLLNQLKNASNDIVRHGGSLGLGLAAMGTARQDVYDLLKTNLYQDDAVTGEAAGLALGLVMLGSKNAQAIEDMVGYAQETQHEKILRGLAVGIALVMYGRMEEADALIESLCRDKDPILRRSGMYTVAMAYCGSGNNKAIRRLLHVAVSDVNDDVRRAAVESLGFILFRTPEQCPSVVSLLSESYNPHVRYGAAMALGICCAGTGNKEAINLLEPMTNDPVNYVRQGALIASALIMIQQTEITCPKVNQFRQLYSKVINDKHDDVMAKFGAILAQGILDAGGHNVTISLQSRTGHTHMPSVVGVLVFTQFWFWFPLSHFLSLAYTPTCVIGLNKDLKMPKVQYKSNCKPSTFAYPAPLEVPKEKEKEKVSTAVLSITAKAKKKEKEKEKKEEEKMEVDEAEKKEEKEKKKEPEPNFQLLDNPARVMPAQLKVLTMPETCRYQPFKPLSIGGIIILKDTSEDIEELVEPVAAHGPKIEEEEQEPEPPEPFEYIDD
Chain of UniProt Q96A00 (Q96A00 whole entry, looked up): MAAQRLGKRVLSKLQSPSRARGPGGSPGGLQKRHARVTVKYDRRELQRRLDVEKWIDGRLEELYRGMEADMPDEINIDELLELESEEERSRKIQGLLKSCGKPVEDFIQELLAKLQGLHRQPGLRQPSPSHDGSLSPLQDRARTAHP
Chain of UniProt P15735 (P15735 whole entry, looked up): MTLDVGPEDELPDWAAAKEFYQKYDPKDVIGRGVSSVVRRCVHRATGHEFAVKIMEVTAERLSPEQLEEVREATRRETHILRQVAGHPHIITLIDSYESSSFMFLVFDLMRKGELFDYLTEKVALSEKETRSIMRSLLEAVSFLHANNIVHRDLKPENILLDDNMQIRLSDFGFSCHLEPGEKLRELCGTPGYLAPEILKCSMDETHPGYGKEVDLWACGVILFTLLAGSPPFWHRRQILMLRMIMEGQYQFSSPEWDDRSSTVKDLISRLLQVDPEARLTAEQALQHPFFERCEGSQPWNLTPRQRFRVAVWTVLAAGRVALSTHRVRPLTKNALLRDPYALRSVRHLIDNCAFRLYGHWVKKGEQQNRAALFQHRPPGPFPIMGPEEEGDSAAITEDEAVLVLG
Chain of UniProt Q15121 (Q15121 whole entry, looked up): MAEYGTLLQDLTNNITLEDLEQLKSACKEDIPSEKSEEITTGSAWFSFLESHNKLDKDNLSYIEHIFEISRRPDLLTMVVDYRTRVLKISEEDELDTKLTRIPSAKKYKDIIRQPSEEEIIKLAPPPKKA
Chain of UniProt Q6P4A8 (Q6P4A8 whole entry, looked up): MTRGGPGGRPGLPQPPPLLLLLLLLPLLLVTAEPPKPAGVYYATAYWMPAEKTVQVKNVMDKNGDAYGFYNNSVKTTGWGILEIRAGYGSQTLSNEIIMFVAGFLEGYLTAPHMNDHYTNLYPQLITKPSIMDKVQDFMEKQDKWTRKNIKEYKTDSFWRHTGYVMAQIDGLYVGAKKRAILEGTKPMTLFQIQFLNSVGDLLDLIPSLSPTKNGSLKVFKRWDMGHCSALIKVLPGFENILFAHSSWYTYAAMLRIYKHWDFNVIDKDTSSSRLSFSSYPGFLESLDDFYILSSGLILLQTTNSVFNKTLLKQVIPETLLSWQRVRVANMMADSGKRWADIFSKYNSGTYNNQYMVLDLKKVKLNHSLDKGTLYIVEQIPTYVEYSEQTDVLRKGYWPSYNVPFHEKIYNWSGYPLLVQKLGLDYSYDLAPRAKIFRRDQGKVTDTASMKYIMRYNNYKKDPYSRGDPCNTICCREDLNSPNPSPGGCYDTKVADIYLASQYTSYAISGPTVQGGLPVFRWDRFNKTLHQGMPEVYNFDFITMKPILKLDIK
Chain of UniProt P49642 (P49642 whole entry, looked up): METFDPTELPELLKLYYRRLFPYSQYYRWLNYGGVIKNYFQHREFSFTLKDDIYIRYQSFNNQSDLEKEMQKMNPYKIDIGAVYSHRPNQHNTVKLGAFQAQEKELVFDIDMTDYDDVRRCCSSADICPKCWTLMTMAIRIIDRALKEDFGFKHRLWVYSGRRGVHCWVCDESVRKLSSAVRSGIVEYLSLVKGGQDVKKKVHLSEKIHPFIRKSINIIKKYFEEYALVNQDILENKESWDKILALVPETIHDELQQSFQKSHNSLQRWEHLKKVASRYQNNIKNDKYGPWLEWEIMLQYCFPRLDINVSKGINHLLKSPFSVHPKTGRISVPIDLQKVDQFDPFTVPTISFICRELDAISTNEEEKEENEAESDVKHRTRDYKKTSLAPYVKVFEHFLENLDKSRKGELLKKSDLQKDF
Chain of UniProt Q8WUA2 (Q8WUA2 whole entry, looked up): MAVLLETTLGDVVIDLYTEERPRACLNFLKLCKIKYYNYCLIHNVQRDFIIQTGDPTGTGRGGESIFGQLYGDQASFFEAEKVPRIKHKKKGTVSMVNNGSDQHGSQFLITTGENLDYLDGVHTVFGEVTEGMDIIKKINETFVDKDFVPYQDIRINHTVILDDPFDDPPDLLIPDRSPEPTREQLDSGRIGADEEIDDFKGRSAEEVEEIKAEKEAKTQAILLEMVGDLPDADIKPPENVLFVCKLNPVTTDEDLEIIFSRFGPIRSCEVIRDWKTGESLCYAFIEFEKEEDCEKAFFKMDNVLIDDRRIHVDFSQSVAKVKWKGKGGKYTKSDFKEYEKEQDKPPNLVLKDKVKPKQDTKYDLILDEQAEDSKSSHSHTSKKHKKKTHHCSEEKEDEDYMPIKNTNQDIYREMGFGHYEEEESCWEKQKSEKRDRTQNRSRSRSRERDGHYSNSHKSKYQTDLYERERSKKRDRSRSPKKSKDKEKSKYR
Chain of UniProt Q15004 (Q15004 whole entry, looked up): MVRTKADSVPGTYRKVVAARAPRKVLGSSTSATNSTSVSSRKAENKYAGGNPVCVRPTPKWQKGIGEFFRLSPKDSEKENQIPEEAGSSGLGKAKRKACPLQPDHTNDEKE
Chain of UniProt Q15257 (Q15257 whole entry, looked up): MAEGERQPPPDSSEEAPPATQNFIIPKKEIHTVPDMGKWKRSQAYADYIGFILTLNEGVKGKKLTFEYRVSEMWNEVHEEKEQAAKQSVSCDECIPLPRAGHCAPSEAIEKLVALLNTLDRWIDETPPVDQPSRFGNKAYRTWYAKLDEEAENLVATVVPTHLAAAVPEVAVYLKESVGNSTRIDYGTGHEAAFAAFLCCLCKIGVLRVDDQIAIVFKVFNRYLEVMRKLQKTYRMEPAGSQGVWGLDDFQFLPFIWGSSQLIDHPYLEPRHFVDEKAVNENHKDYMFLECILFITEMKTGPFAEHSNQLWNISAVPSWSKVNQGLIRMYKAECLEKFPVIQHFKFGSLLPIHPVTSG
Chain of UniProt O00628 (O00628 whole entry, looked up): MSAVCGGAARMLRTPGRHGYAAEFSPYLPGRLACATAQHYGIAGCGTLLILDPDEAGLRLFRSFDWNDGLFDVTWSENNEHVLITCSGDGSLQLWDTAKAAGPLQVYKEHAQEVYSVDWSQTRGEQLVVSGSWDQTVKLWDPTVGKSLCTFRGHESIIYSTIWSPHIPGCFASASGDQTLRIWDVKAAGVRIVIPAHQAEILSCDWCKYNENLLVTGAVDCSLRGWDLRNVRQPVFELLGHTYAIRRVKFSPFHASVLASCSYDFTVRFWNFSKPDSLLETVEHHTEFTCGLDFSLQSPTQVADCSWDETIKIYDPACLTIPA

Row | Target | log2 fold change
1 | PPP2R5C isoform 2 (UniProt Q13362) | -0.041 (inactive)
2 | PDCD6IP (UniProt Q8WUM4) | 0.023 (inactive)
3 | PPP2R5E (UniProt Q16537) | -0.078 (inactive)
4 | PNN (UniProt Q9H307) | 0.172 (inactive)
5 | PPP2R5C isoform 5 (UniProt Q13362) | -0.012 (inactive)
6 | PKM isoform 2 (UniProt P14618) | 0.128 (inactive)
7 | PSMB6 (UniProt P28072) | 0.008 (inactive)
8 | PRIM2 (UniProt P49643) | 0 (inactive)
9 | PHF5A (UniProt Q7RTV0) | -0.101 (inactive)
10 | PCYT1A (UniProt P49585) | 0.017 (inactive)
11 | PCLAF (UniProt Q15004) | -0.132 (inactive)
12 | PITRM1 isoform 2 (UniProt Q5JRX3) | -0.103 (inactive)
13 | PMPCA (UniProt Q10713) | -0.046 (inactive)
14 | QRSL1 (UniProt Q9H0R6) | -0.008 (inactive)
15 | POLR2I (UniProt P36954) | 0.306 (inactive)
16 | PSMA3 (UniProt P25788) | 0.009 (inactive)
17 | PTPA (UniProt Q15257) | -0.004 (inactive)
18 | PDE4DIP isoform 4 (UniProt Q5VU43) | 0.018 (inactive)
19 | PTP4A1 (UniProt Q93096) | 0 (inactive)

Row | Target | log2 fold change
20 | PMPCB (UniProt O75439) | -0.043 (inactive)
21 | PHKG2 (UniProt P15735) | -0.279 (active)
22 | PLBD1 (UniProt Q6P4A8) | 0.011 (inactive)
23 | PRUNE1 (UniProt Q86TP1) | 0.029 (inactive)
24 | PPP6R1 (UniProt Q9UPN7) | 0.033 (inactive)
25 | PRKCA (UniProt P17252) | -0.054 (inactive)
26 | PSMD1 (UniProt Q99460) | -0.012 (inactive)
27 | PRMT8 (UniProt Q9NR22) | 0 (inactive)
28 | PDS5B (UniProt Q9NTI5) | -0.055 (inactive)
29 | PIP4K2B (UniProt P78356) | -0.04 (inactive)
30 | PGK2 (UniProt P07205) | -0.035 (inactive)
31 | PRPSAP2 (UniProt O60256) | -0.008 (inactive)
32 | PTTG1IP (UniProt P53801) | -0.044 (inactive)
33 | PSMD9 (UniProt O00233) | -0.034 (inactive)
34 | PPP1R14A (UniProt Q96A00) | 0 (inactive)
35 | PRIM1 (UniProt P49642) | 0.062 (inactive)
36 | PEX7 (UniProt O00628) | -0.01 (inactive)
37 | PPIL4 (UniProt Q8WUA2) | 0.035 (inactive)
38 | PEA15 isoform 2 (UniProt Q15121) | 0.009 (inactive)
